The list is not random: actives were taken first. Their share in the collection is about 3.3%.
PI5P4K alpha inh: qHTS for Inhibitors of phosphatidylinositol 5-phosphate 4-kinase (PI5P4K). PI5P4Kalpha enzyme, ADP-Glo luminescence, 60 min; stronger effect = lower value. 330,000 tested, 1.2% active. AID 652105, 2013. max response, %. Phosphatidylinositol 5-phosphate 4-kinase type-2 alpha (Homo sapiens), P48426; active = max response of -50% or lower; inconclusive = between -30% and -50%; inactive = -30% or higher; also: value at the top dose of about 77 µM; % is scaled to controls: 0 for no effect and ±100 for the full control effect
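Quantitative HTS of the MLSMR library against PI5P4Kalpha with substrate. ATP added last at 5 microM final; room temperature, 60 minutes. Remaining ATP depleted, ADP converted and read as luminescence.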
LDHA inh: qHTS assay for inhibitors of human lactate dehydrogenase | activity change, % (values are at about 110 or 230 µM) | L-lactate dehydrogenase A chain (Homo sapiens), P00338 | AID 1347041, 2019 | purified LDHA, NADH/diaphorase-resazurin fluorescence; stronger effect = lower value | 480,000 tested, 0.15% active; in the data active = activity change below about -30%; inconclusive = mostly about -25% to -30%;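 also: plate controls were DMSO wells for no effect and wells without enzyme for full effect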
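Human LDH5 at 2 nM final in Tris HCl pH 7.4 with 0.06 mM NADH and 0.2 mM pyruvate, reacted 5 minutes at room temperature. Remaining NADH coupled via diaphorase/resazurin; resorufin fluorescence read at 0 and 20 minutes, normalized to enzyme-free and DMSO wells.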
D3 antag: qHTS of D3 Dopamine Receptor Antagonist: qHTS | D3R cells, DiscoveRx beta-arrestin luminescence, antagonist mode; stronger effect = lower value | max response, negative = inhibition, % | 360,000 tested, 2.5% active; in the data active = max response below about -50%; inconclusive = no clear call, values can overlap the other calls; also: % is scaled to controls: 0 for no effect and ±100 for the full control effect
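Cells plated overnight at 1500 cells/well, then exposed to library compounds with dopamine controls for 90 minutes at 37 degrees C. DiscoveRx reagent added for 30–60 minutes at room temperature; luminescence read, quantitative HTS format.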
PI4K2A block: qHTS for small molecular inhibitors of PI4K2A; Phosphatidylinositol 4-kinase type 2-alpha (Homo sapiens), Q9BTU6; purified PI4K2A, ADP-Glo luminescence, 1 h; stronger effect = lower value; activity change, negative = inhibition, % at 76.9 µM; 420,000 tested, 0.13% active; AID 1346378, 2018; in the data active = activity change below about -50%; inconclusive = mostly about -30% to -49%;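 also: -100% = wells without enzyme as full effect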
Target sequence (Q9BTU6 whole entry, looked up): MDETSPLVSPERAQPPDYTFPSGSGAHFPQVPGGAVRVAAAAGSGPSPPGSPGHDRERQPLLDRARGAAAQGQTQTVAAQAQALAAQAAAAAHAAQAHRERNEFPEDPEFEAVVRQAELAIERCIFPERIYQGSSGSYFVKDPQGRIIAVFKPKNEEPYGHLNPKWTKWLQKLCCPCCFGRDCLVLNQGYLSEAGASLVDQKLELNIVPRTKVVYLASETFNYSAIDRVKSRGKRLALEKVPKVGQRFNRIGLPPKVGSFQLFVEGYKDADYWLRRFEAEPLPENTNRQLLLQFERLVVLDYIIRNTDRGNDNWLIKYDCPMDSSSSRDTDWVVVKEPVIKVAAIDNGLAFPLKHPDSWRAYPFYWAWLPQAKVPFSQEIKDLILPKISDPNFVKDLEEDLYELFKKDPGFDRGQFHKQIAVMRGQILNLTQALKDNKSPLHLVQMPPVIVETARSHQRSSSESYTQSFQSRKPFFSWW
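ADP-Glo luminescence measured ADP generated by PI4K2A enzyme (4 ug/mL before mixing) with 1.2 mM PI substrate (pre-mix) and 300 microM ATP (pre-mix). Tris pH7.5 buffer with MgCl2, Triton X-100; 1 h reaction at ambient temperature.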
DRD3 agonist: qHTS of D3 Dopamine Receptor Agonist: qHTS; 410,000 tested, 0.58% active; max activation, %; D3R DiscoveRx beta-arrestin cells, luminescence, 90 min; AID 652048, 2013; in the data active = max activation above about 30%; also: 0% is about no effect
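Cells at 1500/well, incubated overnight, then treated with pinned compounds (dopamine as control) for 90 min at 37 degrees C. DiscoveRx reagent added for 30 - 60 minutes at room temperature; luminescence read.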
* hit, by the source's call.

How did CCC1(c2ccccc2)NC(=O)N(CC(=O)N2CCN(S(=O)(=O)c3ccccc3)CC2)C1=O (configuration not stated) do in these assays?
PI5P4K alpha inh: -65*; LDHA inh: 6; D3 antag: 2; PI4K2A block: -4; DRD3 agonist: -6

Results for COc1cc(CN2CC(=O)N(c3ccc(C)c(C)c3)C2=S)cc(OC)c1OC ?
PI5P4K alpha inh: 6; LDHA inh: -8; D3 antag: 49; PI4K2A block: -1; DRD3 agonist: 3

How did O=C(NC(=S)Nc1cccc(S(=O)(=O)NC2=NCCC2)c1)c1cc(-c2ccco2)nc2ccccc12 do in these assays?
PI5P4K alpha inh: -50*; LDHA inh: -6; D3 antag: -18; PI4K2A block: -18; DRD3 agonist: -24

Results for CCc1nc(N)c(C#N)c(-c2ccc(O)c(OC)c2)c1C ?
PI5P4K alpha inh: -6; LDHA inh: -2; D3 antag: 14; PI4K2A block: 2; DRD3 agonist: -6

What do the screens show for `O=C(CN1CCCCC1)Nc1cccc([N+](=O)[O-])c1`?
PI5P4K alpha inh: 6; LDHA inh: -3; D3 antag: -62*; PI4K2A block: 3; DRD3 agonist: -18

Results for CC(C)CC1C(C#N)=C(N)Oc2n[nH]c(-c3ccccc3)c21 (configuration not stated) ?
PI5P4K alpha inh: -57*; LDHA inh: -2; D3 antag: -23; PI4K2A block: 2; DRD3 agonist: 1

What do the screens show for `CCOc1ccccc1OCCCOc1ccc(C)cc1Br`?
PI5P4K alpha inh: 1; LDHA inh: -2; D3 antag: 46; PI4K2A block: 3; DRD3 agonist: -1

How did CCCn1c(-n2nc(C)cc2C)nc2c1c(=O)n(CCOCC)c(=O)n2C do in these assays?
LDHA inh: -8

How did COc1ccc(OC)c(C2Nc3c(Cl)ccc(C(=O)O)c3C3C=CCC32)c1 (configuration not stated) do in these assays?
PI5P4K alpha inh: -8; LDHA inh: 6; D3 antag: -10; PI4K2A block: 2; DRD3 agonist: 1

What do the screens show for `CC1CCCCN1CCC(=O)O` (configuration not stated)?
LDHA inh: 9

How did COc1ccc(NC(=O)CN(C)C(=O)CCCc2nc3ccccc3c(=O)[nH]2)cc1 do in these assays?
PI5P4K alpha inh: -3; LDHA inh: -3; D3 antag: 7; PI4K2A block: 0; DRD3 agonist: 1

How did O=C(O)c1ccccc1NS(=O)(=O)c1ccc(NNC(=S)Nc2ccc(OC(F)F)cc2)c([N+](=O)[O-])c1 do in these assays?
PI5P4K alpha inh: -82*; LDHA inh: -9; D3 antag: -18; PI4K2A block: -18; DRD3 agonist: 4

What do the screens show for `COCCn1c(SC(C)C(=O)c2ccc(OC)cc2)nnc1-c1ccc(Cl)cc1` (configuration not stated)?
LDHA inh: 8

Results for COc1ccccc1C(=O)Nc1ccnn1C1CCN(Cc2cn(C)c3ccccc23)CC1 ?
PI5P4K alpha inh: 4; LDHA inh: -1; D3 antag: 2; PI4K2A block: 0; DRD3 agonist: 2

Results for COc1cn(CC(=O)Nc2ccccc2C(F)(F)F)c(CN2CCN(C(C)=O)CC2)cc1=O ?
LDHA inh: 0

Results for COc1ccc2nc3n(c(=O)c2c1)-c1ccc(Cl)cc1C(=O)NC3Cc1ccc(O)cc1 (configuration not stated) ?
PI5P4K alpha inh: 3; LDHA inh: -9; D3 antag: 4; PI4K2A block: 0; DRD3 agonist: 44*

Results for Cc1cc2oc(=O)cc(CN3CCCCC3)c2cc1C(C)C ?
PI5P4K alpha inh: 0; LDHA inh: 3; D3 antag: -78*; PI4K2A block: 9; DRD3 agonist: 0

How did Cc1c[nH]c2cccc(-c3ccc4c(c3)OCO4)c12 do in these assays?
PI4K2A block: -1

What do the screens show for `COc1ccc(-c2oc(=O)c3cc(OC)c(OC)cc3c2C(F)(F)F)cc1`?
PI5P4K alpha inh: -2; LDHA inh: -9; D3 antag: 21; PI4K2A block: -3; DRD3 agonist: 62*

How did COc1cc(C(=O)Oc2ccc3c(c2)O/C(=C\c2ccc(C(C)(C)C)cc2)C3=O)cc(OC)c1OC do in these assays?
LDHA inh: 3

Results for CCOc1ccc(NC(=O)CN2CCN(C(=O)c3ccco3)CC2)cc1S(=O)(=O)N1CCCC1 ?
PI5P4K alpha inh: -3; LDHA inh: 1; D3 antag: -9; PI4K2A block: 2; DRD3 agonist: 40*

Results for CC(=O)c1ccccc1OCC(O)CN1CCN(c2ccccn2)CC1 (configuration not stated) ?
PI5P4K alpha inh: 8; LDHA inh: 0; D3 antag: -12; PI4K2A block: -4; DRD3 agonist: 15

How did O=C(O)c1ccc(CN2C(=O)c3ccc(C(=O)O)cc3C2=O)cc1 do in these assays?
PI5P4K alpha inh: -58*; LDHA inh: -2; D3 antag: -4; PI4K2A block: -1; DRD3 agonist: 4

Results for O=C(Nc1ccc(Cl)c(C(F)(F)F)c1)NC1CC2CCCC(C1)N2Cc1ccccc1 (configuration not stated) ?
PI5P4K alpha inh: 3; LDHA inh: 1; D3 antag: -84*; PI4K2A block: 0; DRD3 agonist: -19

Results for Nc1c(C=C2C=CC(=O)C=C2)c(=O)nc2sc(CC(=O)N3CCCCC3)nn12 ?
PI5P4K alpha inh: inconclusive; LDHA inh: -3; D3 antag: -22; PI4K2A block: 0; DRD3 agonist: 12

How did Cn1c(N)c(C(=O)COC(=O)c2ccccc2C(=O)c2ccc(Cl)c([N+](=O)[O-])c2)c(=O)n(C)c1=O do in these assays?
PI5P4K alpha inh: 3; LDHA inh: -2; D3 antag: -97*; PI4K2A block: 15; DRD3 agonist: -11

What do the screens show for `O=C1CCC(=O)N1CCC(c1ccc(F)cc1)c1ccco1` (configuration not stated)?
LDHA inh: -5; D3 antag: -9; PI4K2A block: 12; DRD3 agonist: 9

Results for COc1ccc(N=C2S/C(=C\c3ccc(OC(C)C(=O)O)c(OC)c3)C(=O)N2CCc2c[nH]c3ccccc23)cc1 (configuration not stated) ?
PI5P4K alpha inh: -54*; LDHA inh: -1; D3 antag: 26; PI4K2A block: -2; DRD3 agonist: 9

Results for CSc1ncccc1C(=O)NC1CCN(Cc2ccccc2)CC1 ?
PI5P4K alpha inh: 4; LDHA inh: -3; D3 antag: -60*; PI4K2A block: -2; DRD3 agonist: -12

What do the screens show for `COc1ccc(NC(=O)CSc2nc3ccccc3o2)c(OC)c1`?
LDHA inh: -5

Screening data from PubChem.
